JMJD2A Tudor inh = inhibitors of human JMJD2A Tudor domain; O75164; AlphaScreen JMJD2A-Tudor / H3K4me3 peptide binding; Potency, µM (series often up to 114 µM), actives largely listed as inhibitors; hit rate 4.4% among 390,000; AID 504339; note: nearly all actives have a fitted effect of over 50% in size
G9a inh = G9a (human) methyltransferase inhibition; hit rate 8.8% among 350,000; G9a H3K9 monomethylation, AlphaScreen, 2 h; Potency, µM (series often up to 102 µM), actives largely listed as inhibitors; note: nearly all actives have a fitted effect of over 75% in size
Target sequence (Q96KQ7 913-1193 limits assumed): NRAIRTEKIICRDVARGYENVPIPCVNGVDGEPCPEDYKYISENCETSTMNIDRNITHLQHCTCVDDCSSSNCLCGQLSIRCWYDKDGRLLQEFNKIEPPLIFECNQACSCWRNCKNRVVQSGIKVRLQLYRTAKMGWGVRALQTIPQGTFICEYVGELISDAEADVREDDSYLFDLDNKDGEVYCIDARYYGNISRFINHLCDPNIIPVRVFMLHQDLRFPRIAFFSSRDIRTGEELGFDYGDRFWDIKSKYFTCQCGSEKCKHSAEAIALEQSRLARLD
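G9a (20 nM) was preincubated 15 min with compound, then reacted 2 h at room temperature with 500 nM biotin-H3K9 peptide and 20 µM SAM. Monomethyl-H3K9 detected by AlphaScreen using anti-H3K9me1 antibody.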
L3MBTL1 block = L3MBTL1 (human) inhibition; Q9Y468; AID 485360; AlphaScreen L3MBTL1–H3K9me1 peptide binding; Potency, µM (series often up to 57.1 µM), hits mostly inhibitors; hit rate 0.66% among 230,000; note: nearly all actives have a fitted effect of over 60% in size
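First, the protein-peptide complex forms for 30 min at room temperature (L3MBTL1 50 nM, biotinylated H3K9me1 peptide 75 nM). Next, compounds are pin-transferred and incubated 30 min. Finally, AlphaScreen beads are added and read after 30 min.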
HP1b binding inh = inhibitors of HP1-beta chromodomain binding to methylated histone tails; AlphaScreen HP1-beta / biotin-H3K9me3 peptide binding; Potency, µM (top dose mostly 114 µM), actives largely listed as inhibitors; hit rate 0.56% among 390,000; AID 540317; note: nearly all actives have a fitted effect of over 70% in size
Target sequence (P83916 whole entry, looked up): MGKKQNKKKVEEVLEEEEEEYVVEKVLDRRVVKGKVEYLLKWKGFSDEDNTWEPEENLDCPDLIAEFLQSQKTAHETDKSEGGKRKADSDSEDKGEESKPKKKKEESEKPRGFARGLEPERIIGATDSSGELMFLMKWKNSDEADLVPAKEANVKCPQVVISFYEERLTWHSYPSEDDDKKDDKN
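HP1-beta protein (50 nM final) preincubated 30 min at room temperature with biotinylated H3(1-18)K9me3 peptide (50 nM) in PBS pH 7.4, 0.01% Tween-20, then compound added for 30 min. AlphaScreen streptavidin donor/nickel chelate acceptor beads (10 ug/mL final), 30 min dark, luminescence read.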
BAZ2B block = blocks human BAZ2B; Potency, µM (series often up to 114 µM), most hits filed as inhibitors; hit rate 4.4% among 360,000; AlphaScreen BAZ2B-H3K14Ac peptide displacement; AID 504333; Q9UIF8; note: nearly all actives have a fitted effect of over 60% in size
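Compounds, titrated to a top concentration of 110 uM, were incubated 30 min at room temperature with preformed BAZ2B/acetyl-K14 H3 peptide complex (50 nM each). Proximity signal was measured by AlphaScreen after 20 min with beads.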
Large screens that a line does not name were inactive. This is a sample that favours compounds with a hit; in the whole collection about 11% have one here. Calls come from the whole dose curve; as a rule, active = well fitted inhibition curve with a large enough effect; inconclusive = small, poorly fitted or top-dose-only effect; inactive = no such curve, though single readings can be large or run the other way.

CO[C@H]1C=CO[C@@]2(C)Oc3c(C)c(O)c4c(O)c(c(C=NN5CCN(C)CC5)c(O)c4c3C2=O)NC(=O)C(C)=CC=C[C@H](C)[C@H](O)[C@@H](C)[C@@H](O)[C@@H](C)[C@H](OC(C)=O)[C@@H]1C	JMJD2A Tudor inh inconclusive, G9a inh inconclusive, BAZ2B block 45µM
CCCNC(=O)c1nn2c(C(F)(F)F)cc(-c3ccccc3)nc2c1Br	none
Cc1cccc(C)c1Nc1nnc(SCC(=O)c2ccc(Br)s2)s1	JMJD2A Tudor inh inconclusive, HP1b binding inh inconclusive
COc1ccc(C2CC(=O)Nc3c2c(=O)[nH]c2nc4ccccc4n32)cc1 (centres undefined)	none (no result: L3MBTL1 block)
Cn1c(=O)oc2cc(S(=O)(=O)NC(CC(=O)O)c3cccc(Br)c3)ccc21 (centres undefined)	none (no result: L3MBTL1 block)
COc1cc(C(=O)NCC(c2ccco2)S(=O)(=O)c2cccs2)cc(OC)c1OC (centres undefined)	none (no result: L3MBTL1 block)
Cc1ccccc1N1CC(c2nc3ccccc3n2Cc2ccc(Br)cc2)CC1=O (centres undefined)	G9a inh inconclusive (no result: L3MBTL1 block)
COc1ccc2nc(NC(=O)C34CC5CC(CC(NC(C)=O)(C5)C3)C4)sc2c1	none (no result: G9a inh, L3MBTL1 block)
CC[n+]1ccc2cc(OC)c(OC)cc2c1Cc1ccc(OC)c(OC)c1	JMJD2A Tudor inh 25.1µM, G9a inh 22.4µM, HP1b binding inh 39.8µM, BAZ2B block 79.4µM
CN(C)C(=O)CSc1nnc([C@H](Cc2ccccc2)NC(=O)OC(C)(C)C)o1	G9a inh 40µM
COCC(C)NCc1cccc2ccccc12 (centres undefined)	JMJD2A Tudor inh 32µM, G9a inh 32µM
CCOC(=O)c1cc(S(=O)(=O)NCc2ccc(C)cc2)[nH]n1	G9a inh 5.62µM, BAZ2B block 50.1µM (no result: L3MBTL1 block)
COc1ccc(-c2csc(NC(=O)C3CCCO3)n2)cc1 (centres undefined)	JMJD2A Tudor inh inconclusive, G9a inh 13µM, BAZ2B block inconclusive
C[N+]1(CC(O)COCC2COc3ccccc3O2)CCOCC1 (centres undefined)	G9a inh 35µM (no result: L3MBTL1 block)
O=C(c1ccccc1Cl)N1CCCC(c2nc3c(nnn3Cc3ccc(F)cc3F)c(=O)[nH]2)C1 (centres undefined)	none (no result: L3MBTL1 block)
COc1cc(Cl)ccc1NC(=O)COc1ccccc1C(=O)N1CCN(c2ccc(O)cc2)CC1	JMJD2A Tudor inh inconclusive, G9a inh 10µM, HP1b binding inh inconclusive
CCc1ccc(OC(C)c2nc(-c3ccc(-n4cccc4)cc3)no2)cc1 (centres undefined)	none (no result: L3MBTL1 block)
CNc1c(C(=O)O)ccc2c1C(=O)c1ccccc1C2=O	G9a inh 14.1µM, HP1b binding inh 44.7µM, BAZ2B block 35.5µM
CCOC(=O)c1cnc2c(-c3ccc(F)cc3)cnn2c1C(F)(F)F	JMJD2A Tudor inh 35µM
Cc1nc(N2CCC(C)CC2)c2oc3ccccc3c2n1	none
CCOC(=O)C1=C(CSc2nc(CC)c(C)cc2C#N)OC(N)=C(C#N)C1c1ccccc1 (centres undefined)	JMJD2A Tudor inh inconclusive, G9a inh 40µM, BAZ2B block inconclusive (no result: L3MBTL1 block)
Cn1c(SCC(=O)NC2CCCC2)nnc1-c1ccncc1	none (no result: G9a inh)
COc1ccc(CN2C[C@H](C)[C@@H](CC(=O)NCc3ccccc3)C2=O)cc1	G9a inh 50.1µM
CCOc1ccc2cc(C3CC(c4ccco4)=NN3S(=O)(=O)c3ccccc3)c(Cl)nc2c1 (centres undefined)	G9a inh 10µM, BAZ2B block inconclusive
Cc1ccc(NC(=O)C[n+]2cc(-c3ccc(C)cc3)n3c2CCC3)cc1	JMJD2A Tudor inh 8.9µM
Cc1cccc(CNC(=O)Cn2ccc3cc(S(=O)(=O)N4CCC(C)CC4)ccc32)c1	none (no result: L3MBTL1 block)
CC(C)NCCCOc1ccc(Cl)cc1Br	JMJD2A Tudor inh 31.6µM, HP1b binding inh inconclusive, BAZ2B block inconclusive (no result: G9a inh)
CC1CCN(C(=O)C2COc3ccccc3C2)CC1 (centres undefined)	none (no result: L3MBTL1 block)
N#Cc1c2n(c3c(=S)nc[nH]c13)CCCCC2	JMJD2A Tudor inh 35µM (no result: G9a inh)
COc1ccc(S(=O)(=O)N2CCN(c3nn(C)c(=O)n(C)c3=O)CC2)cc1	none
O=C1c2ccccc2C(=O)N1CCN1CCCCC1	none (no result: L3MBTL1 block)
CCCNC(=O)Cn1nc(-c2ccc(C)c(C)c2)c2cnc3ccc(F)cc3c21	none (no result: L3MBTL1 block)
O=C(NCC1COc2ccccc2O1)c1ccccc1 (centres undefined)	none
Cc1cc(C)cc(NC(=O)N2CCC(N3CCCCC3)CC2)c1	none (no result: L3MBTL1 block)
COc1ccc(NC(=O)c2cc3ccccc3cc2OC)cc1	JMJD2A Tudor inh inconclusive, HP1b binding inh inconclusive
CCn1c(CNC(=O)c2cccs2)n[nH]c1=S	JMJD2A Tudor inh 8.9µM, G9a inh inconclusive, HP1b binding inh inconclusive
Cc1ccc(S(=O)(=O)CCC(=O)Nc2cc(Cl)ccc2-n2cncn2)cc1	G9a inh 56µM
CCOC(=O)c1cc(S(=O)(=O)NCc2cccc(Cl)c2)[nH]n1	G9a inh 3.55µM, BAZ2B block 50.1µM (no result: L3MBTL1 block)
Oc1ccccc1C=NCCN1CCN(CCN=Cc2ccccc2O)C1c1ccccc1O (centres undefined)	JMJD2A Tudor inh 22µM (no result: G9a inh, L3MBTL1 block, BAZ2B block)
Cc1ccc(C)c(OCCCC(=O)Nc2ccccc2C(N)=O)c1	G9a inh 50.1µM
Nc1ccc(C(=O)Nc2nc3ccccc3s2)cc1	none
COCc1cc(=O)[nH]c(Nc2nc3ccccc3o2)n1	JMJD2A Tudor inh 79µM, BAZ2B block 40µM
CC(=O)Oc1ccc(C(=O)[C@H]2[C@H]3C(=O)N(c4ccccc4)C(=O)[C@H]3[C@@H]3C=CC=NN32)cc1	G9a inh 4.47µM
Cc1ccc(-c2nnc3c4ccccc4c(C)nn23)cc1NC(=O)c1ccccc1Cl	none (no result: L3MBTL1 block)
Cc1ccc(C2C=C(c3ccccc3)Nc3nc(NS(=O)(=O)c4ccc(C)cc4)nn32)cc1 (centres undefined)	none (no result: L3MBTL1 block)
NC(=O)SCC(=O)Nc1ccccc1C(=O)O	G9a inh 50µM
S=c1[nH]nc(C2CCCCC2)n1/N=C/c1c(Cl)cccc1Cl	G9a inh 3.55µM (no result: L3MBTL1 block)
COc1cc(C(=O)N=c2sc3ccccc3n2C)cc(OC)c1OC	JMJD2A Tudor inh 50.1µM
O=[N+]([O-])c1ccccc1/C=N/Nc1nccnc1Cl	JMJD2A Tudor inh inconclusive, BAZ2B block inconclusive
CN(C)/C=C1\SC(=S)N(c2ccc(Br)cc2)C1=O	JMJD2A Tudor inh inconclusive, G9a inh 44.7µM, BAZ2B block 39.8µM (no result: L3MBTL1 block)
C=CCn1c(=O)c(C(=O)NCCNCC)c(O)c2ccccc21	G9a inh inconclusive, BAZ2B block inconclusive
C[n+]1ccc(C(=O)NCCC[N+](C)(C)C)cc1/C=N/O	none
COc1ccc(-c2nnn3c2nc(NCCc2ccc(OC)c(OC)c2)c2ccccc23)cc1	none (no result: L3MBTL1 block)
COc1ccc(C(=O)c2cn(Cc3ccccc3F)c3cc4c(cc3c2=O)OCCO4)cc1OC	none (no result: L3MBTL1 block)

Assay outcomes: PubChem, National Center for Advancing Translational Sciences (NCATS)
